Out of some 5,500 compounds screened, about 2,000 (36%) were called active. Roughly 18% stayed inconclusive and do not appear here. Rule as the data show it: active = normalized growth mostly below about 0.91 (no sharp cut-off); inconclusive = no clear call, values can overlap the other calls; inactive = mostly above about 0.92. The list shows a part of the results.
Test: chemical genetic growth profiling, strain panel (AID 1159580);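 also: tested at 20 µM; growth read once vehicle control cultures reached saturation at 30 °C; 1 = growth at the plate median or of vehicle wells; lower values mean less growth of the strain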
Details: growth OD

Measured: normalized growth

CCN(CC)CCNc1ccc(CO)c2sc3ccccc3c(=O)c12
inactive: S. cerevisiae deletion strains, locus YJR075W, strain HOC1, hits give low values 0.979 | S. cerevisiae deletion strains, locus YKL009W, strain mrt4, hits give low values 0.993 | S. cerevisiae deletion strains, locus YKL068W, hits give low values 1 | S. cerevisiae deletion strains, locus YKL085W, strain MDH1 (second series), hits give low values 0.996 | S. cerevisiae deletion strains, locus YKL085W, strain MDH1, hits give low values 0.996 | S. cerevisiae deletion strains, locus YKL160W, strain elf1, hits give low values 1.01 | S. cerevisiae deletion strains, locus YKL190W, strain CNB1, hits give low values 1 | S. cerevisiae deletion strains, locus YKR001C, strain vps1, hits give low values 1 | S. cerevisiae deletion strains, locus YKR026C, strain gcn3, hits give low values 1.02 | S. cerevisiae deletion strains, locus YKR091W, strain srl3, hits give low values 1.01 | S. cerevisiae deletion strains, locus YLL001W, strain dnm1, hits give low values 1.01 | S. cerevisiae deletion strains, locus YLL026W, hits give low values 1.01 | S. cerevisiae deletion strains, locus YLL041C, strain sdh2, hits give low values 0.991 | S. cerevisiae deletion strains, locus YLR027C, strain aat2, hits give low values 1.01 | S. cerevisiae deletion strains, locus YLR039C, strain RIC1, hits give low values 1.01 | S. cerevisiae deletion strains, locus YLR058C, strain SHM2, hits give low values 0.998 | S. cerevisiae deletion strains, locus YLR102C, strain apc9, hits give low values 1.02 | S. cerevisiae deletion strains, locus YLR113W, strain HOG1, hits give low values 1.05 | S. cerevisiae deletion strains, locus YLR221C, strain rsa3, hits give low values 1.01 | S. cerevisiae deletion strains, locus YLR258W, strain gsy2, hits give low values 1.01 | S. cerevisiae deletion strains, locus YLR262C, strain YPT6 (second series), hits give low values 1 | S. cerevisiae deletion strains, locus YLR262C, strain YPT6, hits give low values 1.01 | S. cerevisiae deletion strains, locus YLR268W, strain sec22, hits give low values 0.947 | S. cerevisiae deletion strains, locus YLR320W, strain mms22, hits give low values 1.01 | S. cerevisiae deletion strains, locus YLR330W, strain CHS5, hits give low values 1.01 | S. cerevisiae deletion strains, locus YLR342W, strain FKS1 (second series), hits give low values 0.938 | S. cerevisiae deletion strains, locus YLR342W, strain FKS1, hits give low values 1 | S. cerevisiae deletion strains, locus YLR357W, strain rsc2, hits give low values 1.04 | S. cerevisiae deletion strains, locus YLR370C, strain arc18, hits give low values 1.01 | S. cerevisiae deletion strains, locus YLR371W, strain rom2, hits give low values 1.01 | S. cerevisiae deletion strains, locus YLR384C, strain iki3, hits give low values 1.01 | S. cerevisiae deletion strains, locus YLR418C, strain cdc73, hits give low values 0.919 | S. cerevisiae deletion strains, locus YML016C, strain PPZ1, hits give low values 0.996 | S. cerevisiae deletion strains, locus YML032C, strain rad52, hits give low values 0.948 | S. cerevisiae deletion strains, locus YML120C, strain ndi1, hits give low values 1.02 | S. cerevisiae deletion strains, locus YML124C, strain tub3, hits give low values 1.01 | S. cerevisiae deletion strains, locus YMR058W, strain fet3, hits give low values 0.998 | S. cerevisiae deletion strains, locus YMR078C, strain ctf18, hits give low values 1.01 | S. cerevisiae deletion strains, locus YMR125W, strain sto1, hits give low values 1 | S. cerevisiae deletion strains, locus YMR129W, hits give low values 1 | S. cerevisiae deletion strains, locus YMR205C, strain PFK2, hits give low values 0.997 | S. cerevisiae deletion strains, locus YMR223W, strain ubp8, hits give low values 0.994 | S. cerevisiae deletion strains, locus YMR231W, strain pep5, hits give low values 1.01 | S. cerevisiae deletion strains, locus YMR263W, strain SAP30, hits give low values 0.985 | S. cerevisiae deletion strains, locus YMR307W, strain GAS1, hits give low values 1.01 | S. cerevisiae deletion strains, locus YNL067W, strain RPL9B, hits give low values 0.973 | S. cerevisiae deletion strains, locus YNL071W, strain lat1, hits give low values 1.01 | S. cerevisiae deletion strains, locus YNL128W, strain TEP1, hits give low values 0.992 | S. cerevisiae deletion strains, locus YNL153C, strain GIM3, hits give low values 0.962 | S. cerevisiae deletion strains, locus YNL183C, strain NPR1, hits give low values 0.952 | S. cerevisiae deletion strains, locus YNL209W, strain ssb2, hits give low values 1.02 | S. cerevisiae deletion strains, locus YNL233W, strain BNI4, hits give low values 0.955 | S. cerevisiae deletion strains, locus YNL248C, strain rpa49, hits give low values 1 | S. cerevisiae deletion strains, locus YNL250W, strain rad50, hits give low values 1 | S. cerevisiae deletion strains, locus YNL271C, strain bni1, hits give low values 1.01 | S. cerevisiae deletion strains, locus YNL298W, strain CLA4, hits give low values 1.01 | S. cerevisiae deletion strains, locus YNL307C, strain MCK1, hits give low values 0.962 | S. cerevisiae deletion strains, locus YNL322C, strain KRE1 (second series), hits give low values 1.01 | S. cerevisiae deletion strains, locus YNL322C, strain KRE1, hits give low values 1.01 | S. cerevisiae deletion strains, locus YNR049C, strain mso1, hits give low values 1.01 | S. cerevisiae deletion strains, locus YNR052C, strain pop2, hits give low values 1.01 | S. cerevisiae deletion strains, locus YOL006C, strain TOP1, hits give low values 0.883 | S. cerevisiae deletion strains, locus YOL012C, strain htz1 0.879 | S. cerevisiae deletion strains, locus YOL147C, strain pex11, hits give low values 1.02 | S. cerevisiae deletion strains, locus YOR001W, strain rrp6, hits give low values 1 | S. cerevisiae deletion strains, locus YOR061W, strain CKA2, hits give low values 1 | S. cerevisiae deletion strains, locus YOR069W, strain VPS5, hits give low values 0.993 | S. cerevisiae deletion strains, locus YOR070C, strain gyp1, hits give low values 1 | S. cerevisiae deletion strains, locus YOR080W, strain dia2, hits give low values 1.01 | S. cerevisiae deletion strains, locus YOR083W, strain WHI5, hits give low values 1 | S. cerevisiae deletion strains, locus YOR106W, strain vam3, hits give low values 1.02 | S. cerevisiae deletion strains, locus YOR136W, strain idh2, hits give low values 1.01 | S. cerevisiae deletion strains, locus YOR144C, strain elg1, hits give low values 1 | S. cerevisiae deletion strains, locus YOR184W, strain ser1, hits give low values 0.995 | S. cerevisiae deletion strains, locus YOR231W, strain MKK1, hits give low values 1.04 | S. cerevisiae deletion strains, locus YOR265W, strain rbl2, hits give low values 1 | S. cerevisiae deletion strains, locus YOR270C, strain vph1, hits give low values 0.976 | S. cerevisiae deletion strains, locus YOR290C, strain snf2, hits give low values 1.01 | S. cerevisiae deletion strains, locus YOR316C, strain cot1, hits give low values 1.01 | S. cerevisiae deletion strains, locus YPL051W, strain arl3, hits give low values 0.997 | S. cerevisiae deletion strains, locus YPL055C, strain LGE1, hits give low values 0.954 | S. cerevisiae deletion strains, locus YPL078C, strain atp4, hits give low values 1.01 | S. cerevisiae deletion strains, locus YPL106C, strain sse1, hits give low values 1.02 | S. cerevisiae deletion strains, locus YPL240C, strain hsp82, hits give low values 1.01 | S. cerevisiae deletion strains, locus YPL241C, strain CIN2, hits give low values 1.02 | S. cerevisiae deletion strains, locus YPL256C, strain CLN2, hits give low values 1.01 | S. cerevisiae deletion strains, locus YPR119W, strain clb2, hits give low values 1.02 | S. cerevisiae deletion strains, locus YPR141C, strain kar3, hits give low values 1.02 | S. cerevisiae deletion strains, locus YPR163C, strain tif3, hits give low values 0.996 | S. cerevisiae deletion strains, locus YPR167C, strain met16, hits give low values 1.01 | S. cerevisiae deletion strains, strain wtn01, hits give low values 0.988 | S. cerevisiae strains, strain wild type, hits give low values 1.01
